Here are results for three compounds from PubChem BioAssay.

Test [1] in a line: liver-stage malaria parasite growth inhibition, primary screen, cell-based, HepG2, luciferase luminescence, HepG2 viability (AID 624349; in the data active = parasite load remaining mostly below about 12%, no sharp cut-off; inactive = mostly above about 10%;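 note: 100% = mean of DMSO negative control wells on the same plate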). The conditions noted are these: P. berghei liver stage in HepG2, luciferase luminescence, concentration not given here; parasite load remaining: stronger effect = lower value; viability: measured here: HepG2 viability without parasites.
The nature of test [2]: Cy5 fluorescence interference with SSB-bound oligo, artefact control for HCV NS3 helicase inhibitor project, biochemical, NIH Clinical Collection, E. coli SSB (AID 743268; call rule not given here).
For test [3], the system named is Hepatitis C virus NS3 helicase. Description: HCV NS3 helicase inhibitors, primary screen, biochemical, fluorescence polarization, NIH Clinical Collection (AID 743270; call rule not given here). The conditions noted are these: NS3 helicase binding to Cy5-dT15 DNA, stronger effect = higher value, concentration not given here. For orientation: In fluorescence polarisation assays a small probe gives low polarisation when free and higher when bound to something large.

Test [4] addresses Single-stranded DNA-binding protein (Escherichia coli (strain K12)) (UniProt P0AGE0). The test can be described thus: E. coli SSB displacement from DNA, counter-screen for HCV NS3 helicase inhibitor project, biochemical, fluorescence polarization, NIH Clinical Collection (AID 743271; in the data active = inhibition above about 28%). To be noted: stronger effect = higher value, concentration not given here.
Test [5] is described as follows: fluorescence interference in NS3h assay format, artefact control for HCV NS3 helicase inhibitor project, biochemical, NIH Clinical Collection (AID 743272; call rule not given here;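 note: HCV NS3 helicase with a Cy5 labelled single stranded DNA probe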). The conditions noted are these: fluorescence interference counterscreen, stronger effect = lower value. On the technique in general: Counterscreens check selectivity or assay interference.
The nature of test [6]: modulation of C. elegans fzo-1 (AID 1259413; call rule not given here;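 note: fzo-1 mutant C. elegans worms in liquid wells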). The conditions noted are these: C. elegans fzo-1 modulator screen, mean read-out; stronger effect = higher value.
Test [7] is described as follows: sensitizers of A549 cells to miR-34 induction, primary screen, imaging, A549 dox-inducible miR-34, nuclei and caspase counts (AID 1347080;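 active = compounds whose cell count with miR-34 switched on is under 0.7 times the count with it off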). The conditions noted are these: A549 miR-34 inducible, Hoechst nuclei count, 48 h.
A short description of test [8]: viability rescue of complex I mutant cybrids, primary screen, cell-based, galactose medium, ATP luminescence (AID 1645843;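 active = z-score of at least 1.8 in each of two replicates, scored against plate mean and spread of sample wells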;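 note: positive z means more ATP and so rescue of galactose-driven cybrid death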). The conditions noted are these: complex I mutant cybrid cells, 72 h, stronger effect = higher value.
Another test has as its system F380Y. The test can be described thus: modulators of BK channel variants, profiling panel, selectivity assay, cell-based, U2OS BacMam, thallium flux, beta subunits (AID 1259406).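 Note: initial slope of Thallos dye fluorescence rise after thallium is added; log ratio against the mean of 0.3% DMSO vehicle wells on the same plate.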 The conditions noted are these: at 30 µM.
The test system of the next test is F380Y/beta1. The description is as above. The conditions noted are these: at 30 µM.
The subject of the next test is F380Y/beta2Delta. Described as above. The conditions noted are these: at 30 µM.
The next test deals with F380Y/beta4. Described as above. To be noted: at 30 µM.
Test [9] concerns the target Calcium-activated potassium channel subunit alpha-1 (Homo sapiens) + Leucine-rich repeat-containing protein 26 (Homo sapiens) (UniProt Q12791+Q2I0M4). The test is described as above. To be noted: F380Y/Slo1WT/gamma1, at 30 µM.
Another test concerns R275C. The description is as above. The conditions noted are these: at 30 µM.
Another test has as its system R275C/beta1. Described as above. The conditions noted are these: at 30 µM.
The subject of the next test is R275C/beta2Delta. The description is as above. To be noted: at 30 µM.
The test system of another test is R275C/beta4. Described as above. To be noted: at 30 µM.
In another test the test system is R275C/Slo1WT/beta2. The description is as above. To be noted: at 30 µM.
A short description of test [10]: survival rescue of mitochondrial mutant cells in low glucose, primary screen, MELAS cybrids, Rieske KO mouse fibroblasts, CellTiter-Glo (AID 1508586;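 active = mean z-score across replicates of 1.96 or higher in either the MELAS or the Rieske mutant cell line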;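 note: z relative to plate mean and SD of compound and empty wells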).
Setting [11] is: stronger effect = lower value, cell number ratio, induced over uninduced.
The mark [12] stands for this setting: measured here: relative caspase fold change +Dox/-Dox.
Where [13] appears, read: measured here: total cells with miR-34 induction, stronger effect = lower value.
[14] abbreviates: measured here: total cells without miR-34 induction.

Values joined by “and” are separate entries in the source; they are usually repeats but may differ in a detail not shown here. Equal entries are not always repeated. Active and inactive are the calls of the source.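 Rule for the calls, unless noted: active = thallium flux through the channel raised or lowered by more than 3 SD from vehicle-only wells, actives on both sides; inactive = the rest.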

Chain of Calcium-activated potassium channel subunit alpha-1 (Homo sapiens) + Leucine-rich repeat-containing protein 26 (Homo sapiens) (Q2I0M4 whole entry, looked up, one chain of several): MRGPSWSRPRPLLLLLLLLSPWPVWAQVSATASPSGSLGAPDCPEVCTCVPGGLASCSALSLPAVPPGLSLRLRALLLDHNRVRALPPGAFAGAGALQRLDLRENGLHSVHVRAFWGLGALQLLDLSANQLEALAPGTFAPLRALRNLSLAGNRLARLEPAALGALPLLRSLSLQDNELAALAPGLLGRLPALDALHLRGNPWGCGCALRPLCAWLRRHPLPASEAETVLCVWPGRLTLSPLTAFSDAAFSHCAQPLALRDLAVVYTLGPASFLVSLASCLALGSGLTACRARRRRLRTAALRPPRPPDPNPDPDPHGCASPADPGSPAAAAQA

Consider `CCC(C)(C)N=C(NC#N)Nc1cccnc1`, for which the parasite load remaining in test [1] is 49.6% (inactive). For the same compound, in test [1], the viability came out at 69.3%. Further, the fluorescence ratio is 0.95 (inactive) in test [2] and 0.92 (inactive) in [5]. Moreover, the inhibition in [3] was -2.84% (inactive); in [4], -3.54% (inactive). The mean signal in test [6] was 201 (inactive). Besides, the fold change in test [7] (setting [11]) was 0.909 (inactive); in [7] (setting [12]), 1.24. Besides, the cell count in test [7] (setting [13]) turned out to be 9920; in [7] (setting [14]), 10900. Further, the z-score in test [8] was 0.04 (inactive). The log fold change Tl+ flux in the test on F380Y was 0.00312 (inactive); with F380Y/beta1, 0.00744 (inactive); in the test with F380Y/beta2Delta, 0.00568 (inactive); with F380Y/beta4 it was 0.0162 (inactive); in test [9], 0.00265 (inactive); in the test on R275C, -0.0443 (inactive). Further, the log fold change Tl+ flux was -0.0211 (inactive) with R275C/beta1, -0.00288 (inactive) with R275C/beta2Delta, 0.0126 (inactive) with R275C/beta4 and -0.00574 (inactive) in the test with R275C/Slo1WT/beta2.

As to `NC(=O)c1ncn(C2OC(CO)C(O)C2O)n1` (stereo not drawn), the parasite load remaining in test [1] is 36.7% (inactive). In [1], the viability came to 151%. Further, the fluorescence ratio in test [2] is 1.01 (inactive); in test [5], 1.05 (inactive). The inhibition in test [3] was 1.36% (inactive); in [4], 5.62% (inactive). In addition, the mean signal in test [6] is 278 (inactive). Besides, the fold change in test [7] (setting [11]) was 0.987 (inactive) and 0.921 (inactive); in test [7] (setting [12]) it was 1.64 and 0.871. Besides, the cell count was 9950 and 8880 in test [7] (setting [13]); 10100 and 9640 in test [7] (setting [14]). Further, the z-score in test [10] (MELAS cybrid survival, CellTiter-Glo 48 h, stronger effect = higher value) is -0.322 (inactive); in test [10] (Rieske KO mouse fibroblast survival, CellTiter-Glo 72 h), 0.486; in test [8], 1.69 (inactive). For the same compound, the log fold change Tl+ flux in the test on F380Y was -0.0109 (inactive); with F380Y/beta1, -0.00666 (inactive); with F380Y/beta2Delta it was -0.00987 (inactive); in the test on F380Y/beta4, 0.00318 (inactive); in test [9], -0.0406 (inactive); with R275C, 0.0183 (inactive). Moreover, the log fold change Tl+ flux with R275C/beta1 is -0.000638 (inactive); in the test on R275C/beta2Delta, -0.0258 (inactive); in the test with R275C/beta4, -0.0315 (inactive); in the test on R275C/Slo1WT/beta2 it was 0.0198 (inactive).

As to `CCOC(=O)CCC(=O)OC1C(OC2C(C)C(OC3CC(C)(OC)C(O)C(C)O3)C(C)C(=O)OC(CC)C(C)(O)C(O)C(C)C(=O)C(C)CC2(C)O)OC(C)CC1N(C)C` (stereo not drawn), the parasite load remaining in [1] is 56% (inactive). Besides, the viability in [1] turned out to be 94.7%. Besides, the fluorescence ratio in test [2] is 1.07 (inactive); in [5], 0.98 (inactive). Besides, the values for the inhibition in test [3] and in [4] were 0.45% (inactive) and 0.29% (inactive), respectively. In addition, the mean signal in [6] was 242 (inactive). Also, the fold change in [7] (setting [11]) was 0.96 (inactive); in test [7] (setting [12]) it was 1.93. Moreover, the cell count turned out to be 10400 in test [7] (setting [13]) and 10900 in test [7] (setting [14]). In addition, the z-score in [8] is 0.77 (inactive). In addition, the log fold change Tl+ flux was -0.00772 (inactive) in the test on F380Y; 0.06 (inactive) with F380Y/beta1; -0.0119 (inactive) with F380Y/beta2Delta; -0.0302 (inactive) in the test with F380Y/beta4; -0.0035 (inactive) in [9]; -0.135 (active) with R275C. The log fold change Tl+ flux with R275C/beta1 was 0.019 (inactive); in the test on R275C/beta2Delta, -0.0301 (inactive); with R275C/beta4, -0.00612 (inactive); with R275C/Slo1WT/beta2 it was 0.000174 (inactive).

As usually defined, the viability is a read-out of living cells in per cent, often relative to untreated cells. For orientation: inhibition means the drop in the measured response relative to a control, in per cent.
